Drawing on PubChem BioAssay (NCATS), this text covers outcome, max response and Potency for 40 compounds.

Several values for one entry are separate records, joined by “and”; a condition that tells them apart may be missing. Equal values may be shown once. Records with an inconclusive call do not appear. Activity calls are given as the source filed them. Calls come from the whole dose curve; as a rule, active = well fitted inhibition curve with a large enough effect; inconclusive = small, poorly fitted or top-dose-only effect; inactive = flat fitted curve, though single readings scatter.
% is set by controls: 0 for no effect and ±100 for the full control effect; potency is the fitted concentration of half-maximal effect.

The assay deals with KB-3-1. Description: Cytotoxic Profiling of Annotated Libraries Using Quantitative High-Throughput Screening (AID 1296008). Note: nearly all actives have a fitted effect of over 60% in size. The settings on record: Five cell lines viability, CellTiter-Glo ATP luminescence, 48-72 h; max response: stronger effect = lower value. From the text:
Cell-based phenotypic screening is a commonly used approach to discover biological pathways, novel drug targets, chemical probes and high-quality hit-to-lead molecules. Many hits identified from high-throughput screening campaign are ruled out through a series of follow-up potency, selectivity/specificity, and cytotoxicity assays. Prioritization of molecules with little or no cytotoxicity for a more in-depth downstream evaluation influence the future direction of projects, so cytotoxicity profiling of the screening libraries at early stage is essential for increasing the likelihood of candidate success. […] For the annotated library, we also examined the primary targets and mechanistic pathways regularly associated with cell death. To our knowledge, this is the first study to use high-throughput screening to profile large libraries for cytotoxicity assessment in both normal and cancer cell lines. In summary, the results generated here constitutes a valuable resource for the scientific community and provides insight on identifying cytotoxic compounds with particular mechanisms of action, and prioritizing compounds with suitable cytotoxicity profile for further evaluation.
A pintool (Kalypsys) was used to transfer 23 nL of compound solution to the 1536-well assay plates. After 48 or 72 hr incubation at 37 degree Celsius, 5% CO2 and 95% humidity, 2.5 uL of CellTiter-Glo (Promega) was dispensed into each well using a dispenser (Aspect Automation, St. Paul, MN) with solenoid valves (Lee Valves, Westbrook CT). Plates were left at room temperature for 10 min before imaging the ATP-coupled luminescence using a ViewLux microplate imager (PerkinElmer, Waltham, MA).
With `C/C=C(\C)C(=O)O[C@H]1[C@H](OC(C)=O)[C@]2(CO)[C@H](O)[C@H](O)[C@]3(C)C(=CCC4[C@@]5(C)CC[C@H](O[C@@H]6O[C@H](C(=O)O)[C@@H](O)[C@H](O[C@@H]7OC[C@H](O)[C@H](O[C@@H]8OC[C@H](O)[C@H](O)[C@H]8O)[C@H]7O)[C@H]6O[C@@H]6O[C@H](CO)[C@@H](O)[C@H](O)[C@H]6O)C(C)(C)C5CC[C@]43C)[C@@H]2CC1(C)C` (stereo not given in full), the compound was called inactive. With `CCCCCCn1c(=O)c(C(=O)Nc2ccc(C(=O)OCCC)cc2)c(O)c2ccccc21`, the compound was classed as inactive. Regarding `O=c1c2ccccc2[se]n1-c1ccccc1`, the max response is -5.46% (inactive). Take `CN1[C@H]2CC[C@@H]1[C@@H](C(=O)O)[C@@H](OC(=O)c1ccccc1)C2`: the max response is 17.1% (inactive) and -20.4% (inactive).

In the case of `C[C@@H](Cc1ccccc1)N(C)C`, the max response is 9.66% (inactive).

On to `C[C@]12CC[C@H]3[C@@H](CCC4=C(O)C(=O)CC[C@@H]43)[C@@H]1CC[C@@H]2OC(=O)CCC1CCCC1`, for which the max response is -5.37% (inactive). With `Cc1cccc(C(C)c2cnc[nH]2)c1C` (stereo not given), the max response was 8.09% (inactive). On the same count and under the same terms, the figure for `CNC(C)C(O)c1ccc(O)cc1` (stereo not given) is -2.38% (inactive) and -4.74% (inactive). On to `C[C@H]1O[C@@H](O[C@H]2C[C@@H](O)[C@]3(CO)C4C(CC[C@]3(O)C2)[C@@]2(O)CC[C@H](C3=CC(=O)OC3)[C@@]2(C)C[C@H]4O)[C@@H](O)[C@@H](O)[C@H]1O` (stereo not given in full), for which the Potency was 0.432 µM (active).

Regarding `Oc1ccc2c3c1O[C@H]1[C@@H](O)CC[C@@]4(O)[C@@H](C2)N(CC2CCC2)CC[C@]314`, the max response is 4.11% (inactive). Still for that read-out and setting: under `C[N+]1(C)[C@@H]2CC[C@H]1CC(OC(=O)c1c[nH]c3ccccc13)C2` (stereo not given in full) stands -6.15% (inactive); under `CCCCCCC(=O)O[C@H]1CC[C@H]2[C@@H]3CC[C@H]4CC(=O)C=C(C)[C@]4(C)[C@H]3CC[C@]12C`, -2.21% (inactive). On the same count and under the same terms, under `COC(=O)C1(C)CCC(=O)C2(C)c3c(O)cc(C(C)C)cc3C(O)C(OC(C)=O)C12` (stereo not given) stands 0.842% (inactive); under `ClC1=C(Cl)[C@]2(Cl)[C@@H]3[C@H]4C[C@H]([C@@H]5O[C@H]45)[C@@H]3[C@@]1(Cl)C2(Cl)Cl`, -3.16% (inactive); under `C/C(=C\c1csc(C)n1)[C@@H]1C[C@@H]2O[C@]2(C)CCC[C@H](C)[C@H](O)[C@@H](C)C(=O)C(C)(C)[C@@H](O)CC(=O)O1`, -86.7% (inactive). Still for that read-out and setting: under `CCN1C[C@]2(OC(=O)c3ccccc3NC(C)=O)CC[C@H](OC)[C@@]34[C@@H]2C[C@@H]([C@@H]13)[C@@]1(O)C[C@H](OC)[C@H]2C[C@@H]4[C@]1(O)[C@H]2OC` stands 6.81% (inactive); under `CCCCC[C@@H](O)C1C(=O)OC(C)[C@H](O)/C=C/C=C/C=C/C=C/C=C(\C)C(O)C(O)C(O)C[C@H](O)C[C@H](O)C[C@H](O)C[C@H](O)C[C@@H]1O` (stereo not given in full), -4.4% (inactive) and -1.2% (inactive); under `ClCC1CO1` (stereo not given), -11% (inactive). Turning to `CCNC(C)Cc1cccc(C(F)(F)F)c1` (stereo not given), the max response is 20.4% (inactive). Take `COC1C(O)C(C)OC(OC2C(CO)O[C@@H](O[C@@H]3CC4CCC5C(CC[C@]6(C)[C@@H](C7=CC(=O)OC7)CC[C@]56O)[C@@]4(C)[C@H](O)C3)C(O)C2O)C1O` (stereo not given in full): the Potency was 0.862 µM (active). In the case of `[2H]C([2H])([2H])[C@H](N)Cc1ccccc1`, the max response is 2.04% (inactive).

On to `C[C@]12CC[C@@H](O)C[C@H]1CC[C@@H]1[C@@H]2CC[C@]2(C)C(=O)CC[C@@H]12`, for which the compound was called inactive. With `CO[C@@H]1[C@H](O)[C@@H](O[C@@H]2C[C@H]3CC[C@@H]4C(CC[C@]5(C)[C@@H](C6=CC(=O)OC6)CC[C@]45O)[C@@]3(C)[C@H](O)C2)O[C@H](C)[C@@H]1O[C@@H]1O[C@H](CO)[C@@H](O)[C@H](O)[C@H]1O` (stereo not given in full), the Potency was 0.432 µM (active). As to `O=C/C=C/c1ccccc1`, the max response was 17.4% (inactive). With `CC(=O)OC12C(O)C(C)C3(O)C4C=C(C)C(=O)C4CC(CO)=CC3C1C2(C)C` (stereo not given), the compound was called inactive. The same measure, in the same setting: the entry for `CC1=C2C(=O)C3[C@@H](CC=C4C[C@@H](O)CC[C@@]43C)[C@@H]2CC[C@]12O[C@@H]1C[C@H](C)CN[C@H]1[C@H]2C` (stereo not given in full) is “inactive”. As to `CCC(C)(OC(C)=O)C(=O)O[C@H]1[C@H](OC(C)=O)C[C@@H]2[C@@](C)([C@@H]3C[C@H]4C=CO[C@H]4O3)[C@H](C)C[C@H](OC(C)=O)[C@@]2(COC(C)=O)[C@@]12CO2` (stereo not given in full), the max response is 8.14% (inactive). `Cc1cc(C)cc(C(=O)OC2C[C@H]3CC[C@@H](C2)N3C)c1` (stereo not given in full): the max response was -7.52% (inactive). Consider `C[C@@H]1C(=O)O[C@H]2[C@H](O)[C@@]34[C@@H]5OC(=O)[C@@]3(O[C@@H]3OC(=O)[C@@H](O)[C@@]34[C@H](C(C)(C)C)[C@H]5O)[C@@]12O`, for which the call was inactive.

Consider `CCCN1CCO[C@H]2c3cc(O)ccc3OC[C@@H]21`, for which the outcome was inactive.

`CC(Cc1ccccc1)NC=O` (stereo not given): the max response was 2% (inactive). Still for that read-out and setting: under `Cc1ccccc1-n1c(C)nc2ccccc2c1=O` stands -2.74% (inactive) and -4.4% (inactive). For the compound `O=C1C=C2C=C[C@@H]3C[C@@]2(O1)[C@H]1CCCCN31`, the max response was -12.4% (inactive). In the case of `COC1CC(O[C@H]2CC[C@@]3(C)C(=CCC4C3C(O)[C@@H](O)[C@]3(C)[C@@H](C(C)=O)CC[C@]43O)C2)OC(C)C1OC1CC(OC)C(OC2OC(C)C(O)C(O)C2O)C(C)O1` (stereo not given in full), the compound was called inactive. Same read-out and setting: the entry for `C[C@H]1C(=O)O[C@H]2[C@H](O)[C@]34C5OC(=O)[C@]3(O[C@@H]3OC(=O)[C@H](O)C34[C@H](C(C)(C)C)[C@H]5O)C12O` (stereo not given in full) is “inactive”. As for `CC1C/C=C/C(O)C(O)CC/C=C/c2cc(O)cc(O)c2C(=O)O1` (stereo not given), the max response is 0.529% (inactive).

With `COC(=O)C12C(=O)C(C)(O)C(=O)C1(C)C(C)=CC1C34CCC(OC3=O)C(C)(CO)C4CCC12C` (stereo not given), the outcome was inactive. Take `c1csc(C2(N3CCCCC3)CCCCC2)c1`: the max response was 5.46% (inactive). Same read-out and setting: the figure for `O=C(OCCN1CCCCC1)C(O)(c1ccccc1)c1ccccc1` is 1.68% (inactive); for `CCCCCCCCOC(=O)c1ccccc1C(=O)OCCCCCCCC` it is -10% (inactive).
